Laboratory results taken from PubChem BioAssay AID1259415 (National Center for Advancing Translational Sciences (NCATS), 2018).
Values joined by “and” are separate entries in the source; they are usually repeats but may differ in a detail not shown here. Equal values may be shown once. The whole screen tested about 410,000 compounds, of which about 18,000 (4.4%) were called active. Another 7% or so got no clear call; they are omitted. Cut-off read from the data, not from the text of the source: active = activity change below about -60%; inconclusive = no clear call, values can overlap the other calls; inactive = above about -39%. The entries come from a sample that favours actives as a whole.

Assay: qHTS Assay for inhibitors of the human cytomegalovirus (HCMV)
Conditions: HFF cells, HCMV-luciferase reporter, 72 h; at 57.5 µM; stronger effect = lower value
In short: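 Screen run at 2 compound doses on HFFs infected with reporter HCMV, MOI 1 PFU/cell. Luciferase activity from cell lysates at 72 h post infection gave inhibition relative to buffer-only and Salinomycin wells.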
% is set by controls: 0 for no effect and ±100 for the full control effect.

Row | Structure (SMILES) | activity change, negative = inhibition
1 | O=C(Nc1ccc(S(=O)(=O)N2CCC(c3nc4ccccc4s3)CC2)cc1)c1ccccc1F | -12.7% (inactive)
2 | CCCCn1c(=O)c2oc3ccccc3c2n(CC(=O)Nc2ccccc2OC)c1=O | 17% (inactive)
3 | CCOc1ccc(Nc2nc3c(S(=O)(=O)c4cccc(Cl)c4)nnn3c3ccsc23)cc1 | 16.8% (inactive)
4 | COC(=O)CC(CC(=O)OC)n1cccc1 | 19.2% (inactive)
5 | Cc1nn(C(C)C(=O)N2CCOCC2)c(=O)c2nn(-c3ccccc3)c(C)c12 (stereo not given) | -17.5% (inactive)
6 | COC(=O)[C@]12C[C@H](CC(=O)NCCC(C)C)C(=O)N(CCc3ccc(OC)c(OC)c3)C1=C[C@H](C(C)(C)C)O[C@@H]2C | 13.1% (inactive)
7 | O=C(Nc1ccc2c(c1)OCCO2)c1ccc(Cl)c(S(=O)(=O)N2CCCCC2)c1 | -72.6% (active)
8 | CCn1c(C)c(C)c2cc(C(=O)NCCc3cc(OC)ccc3OC)ccc21 | 0% (inactive)
9 | Cc1ccc2[nH]c3c(=O)n(CC(=O)NC(C)C)ncc3c2c1 | 5.38% (inactive)
10 | Cn1c(NC(=O)c2ccccc2)nc2ccccc21 | -84.9% (active)
11 | O=C(NC1=CC(=O)c2ccccc2C1=O)c1ccccc1 | -66.1% (active)
12 | COc1cccc(N2CCN(S(=O)(=O)c3cc(Br)cc4c3N(C(=O)C3CC3)CC4)CC2)c1 | 7.82% (inactive)
13 | COc1ccc(-c2noc(CCC(=O)N(C)c3ccccc3C)n2)cc1 | -35.9% (inactive)
14 | NS(=O)(=O)c1ccc(CNC(=O)c2cc(S(=O)(=O)N3CCOCC3)ccc2N2CCCC2)cc1 | -10.4% (inactive)
15 | Cc1cccc(NC(=O)CN(c2ccc(C(C)C)cc2)S(=O)(=O)c2c(C)nn(C)c2C)c1C | -17.9% (inactive)
16 | Cc1nc(/N=C(\N)NC(=O)NC2CCCCC2)nc2ccccc12 | -84.3% (active)
17 | Cc1ccc(C)c(N2CCN(c3ccc4cc(S(=O)(=O)N5CCC(C)CC5)ccc4n3)CC2)c1 | 19% (inactive)
18 | O=C(NCCC1CCCCN1S(=O)(=O)c1ccc(F)cc1)C(=O)NC1CC1 (stereo not given) | -34% (inactive)
19 | CCC(Sc1nc2n[nH]c(C)c2c(=N)n1-c1ccccc1Cl)C(=O)N(CC)CC (stereo not given) | 10.8% (inactive)
20 | O=c1c(=O)n(Cc2c(F)cccc2Cl)ccn1Cc1ccccc1 | -4.43% (inactive)
21 | CSc1ccc(Cl)c(C(=O)OCC(=O)N2CC(C)OC(C)C2)c1 (stereo not given) | -9.66% (inactive)
22 | O=C(NC1CC(=O)N(c2ccc(Cl)cc2)C1)C1CCCC1 (stereo not given) | 16.2% (inactive)
23 | CCOc1cc(-c2nnc(SCC(=O)NC3CCCCC3)nc2-c2ccc(OC)c(OCC)c2)ccc1OC | 8.79% (inactive)
24 | COCCN(CC(=O)Nc1ccccc1C)S(=O)(=O)c1ccc(S(=O)(=O)N2CCCC2)cc1 | 26.9% (inactive)

Row | Structure (SMILES) | activity change, negative = inhibition
25 | Cn1c(CCN2CCN(c3ccccn3)CC2)nc2cc(NS(=O)(=O)c3ccc(F)cc3)ccc21 | -85.1% (active)
26 | Cc1cccn2c(=O)c(C(=O)NC(C)c3ccccc3)cnc12 (stereo not given) | -18.5% (inactive)
27 | O=C(CCCN1C(=O)/C(=C/c2ccco2)SC1=S)Nc1ccccc1 | -96.7% (active)
28 | Cn1c(=O)c2c(nc(SCC(=O)Nc3ccc(F)cc3)n2Cc2ccc(Cl)cc2)n(C)c1=O | -3.29% (inactive)
29 | CCOc1ccc(CCN2C(=O)C(=O)N([C@@H](Cc3ccc(O)cc3)CN3CCC[C@H]3CN3C(=O)C(=O)NC[C@@H]3CC(C)C)C[C@@H]2Cc2ccccc2)cc1 | -26.1% (inactive)
30 | CCOC(=O)C1CN(S(=O)(=O)c2ccc(F)cc2)C1 | 41% (inactive)
31 | Cc1ccccc1CSc1nc2c([nH]c3ccccc32)c(=O)n1C | 34.5% (inactive)
32 | CCC(Oc1ccccc1C)C(=O)Nc1ccc(S(=O)(=O)Nc2cc(C)on2)cc1 (stereo not given) | 4.11% (inactive)
33 | CCOC(=O)c1cc(-c2ccccc2)n(CCC(=O)Nc2ccccc2CC)c1C | 30.9% (inactive)
34 | CN(CCCC(=O)Nc1nccs1)S(=O)(=O)c1ccc(Cl)cc1 | -64.7% (active)
35 | Cn1c2ccccc2c2cc(/C=C(\NC(=O)c3ccccc3)C(=O)NCC(=O)O)ccc21 | -0.653% (inactive)
36 | CCOC(=O)c1c(NC(=O)c2cc(CC)on2)sc(C(C)=O)c1C | 0.462% (inactive)
37 | CNS(=O)(=O)c1ccc2c(c1)[nH]c(=S)n2C | -5.5% (inactive)
38 | Cc1ccccc1NC(=O)Cn1c(=O)n(CC2CCC(C(=O)NCCc3ccccc3)CC2)c(=O)c2ccccc21 (stereo not given) | 16.2% (inactive)
39 | CC(C)(C)C1CCc2c(sc(NC(=O)c3ccccc3F)c2C(=O)N2CCCCC2)C1 (stereo not given) | -1.57% (inactive)
40 | CCN(CC)S(=O)(=O)c1ccc2c(c1)c(=O)c(C(=O)N1CCN(c3cccc(Cl)c3)CC1)cn2C | 11.7% (inactive)
41 | Cc1ccc2nc(-c3ccc(C)c(NC(=O)Cc4ccccc4)c3)oc2c1 | 38% (inactive)
42 | CCOc1cccc2sc(N3CCN(C(=O)C4CC4)CC3)nc12 | -12.2% (inactive)
43 | COc1cccc(NC(=O)COC(=O)c2ccc3ccccc3n2)c1 | 78.4% (inactive)
44 | CCC(=O)/C=C1\Sc2ccccc2N1CC | -68.7% (active)
45 | CCOc1ccc(OCC)c(NC(=O)c2cc(C)nc3c2c(C)nn3-c2cccc(Cl)c2C)c1 | 5.03% (inactive)
46 | O=C(Cc1ccc(Cl)cc1)NCC(c1cccs1)S(=O)(=O)c1ccc(Cl)cc1 (stereo not given) | -8.05% (inactive)
47 | CCOC(=O)c1ccc(NC(=S)N2CCN(c3ccccn3)CC2)cc1 | 0.324% (inactive)
48 | C=CCNCCCCOc1ccccc1 | 16.3% (inactive)

Row | Structure (SMILES) | activity change, negative = inhibition
49 | O=C(Cn1ncc2c3ccccc3n(Cc3ccccc3)c2c1=O)NCc1ccccn1 | -12.1% (inactive) and -33.7% (inactive)
50 | CN(Cc1ccccc1)c1ccc(-c2nc(-c3ccccc3)no2)cc1[N+](=O)[O-] | 22.8% (inactive)
51 | Nc1[nH]c(=S)nc2nc(-c3ccccc3)c(-c3ccccc3)nc12 | -3.08% (inactive)
52 | O=C(NCCS(=O)(=O)NCc1ccc(F)cc1)c1ccccc1 | -9.67% (inactive)
53 | COCCN(CCOC)S(=O)(=O)c1ccc(C(=O)Nc2nc3c(s2)CCc2ccccc2-3)cc1 | -63.9% (active)
54 | COc1ccc(/C=C/c2noc(-c3ccccc3O)n2)cc1OC | 63.9% (inactive)
55 | CCc1nc2cccnc2n1-c1ccc(CC(=O)Nc2c(C)cccc2C)cc1 | 0% (inactive)
56 | Cn1c(SCC(=O)Nc2cccc(O)c2)nnc1-c1ccc(S(=O)(=O)N2CCOCC2)cc1 | -70.3% (active)
57 | Cc1ccc(NC(=S)N(CCCN2CCCC2)Cc2cccn2Cc2ccc(Cl)cc2)cc1 | -72% (active)
58 | CCCNC(=O)c1nnc2n1CCN(C(=O)c1ccccc1OC)C2 | -9.02% (inactive)
59 | Cc1cccc(NC(=O)c2ccc3nc(C(C)C)oc3c2)c1C | -5.74% (inactive)
60 | CCOC(=O)c1sc(-c2cccc([N+](=O)[O-])c2)cc1N | 0.0939% (inactive)
61 | Cc1cc([N+](=O)[O-])nn1CC(=O)Nc1ccc(Cc2ccncc2)cc1 | -63.5% (active)
62 | O=C(/C=C/c1cccs1)c1cc(Cl)ccc1OC(=O)N1CCOCC1 | -92.8% (active)
63 | CC1(c2nnc(Cc3ccccc3)o2)CC(c2ccccc2F)=NO1 (stereo not given) | 4.15% (inactive)
64 | Cc1cccc(NC(=O)c2nnn(CC(=O)Nc3ccc(C(C)C)cc3)c2N)c1C | 3.95% (inactive)
65 | COc1ccc(-c2cc(C(=O)N3CCN(c4ccc(F)cc4)CC3)no2)cc1 | -76% (active)
66 | Cc1ccc(OCC(=O)Nc2ccc(Cl)c(-c3nc4ccccc4[nH]3)c2)cc1C | -26.2% (inactive)
67 | CC1C(=O)N(Cc2ccccc2)c2ccccc2N1C(=O)c1ccccc1 (stereo not given) | -73.6% (active)
68 | Cc1cccc(C)c1NC(=S)N1CCCCCC1 | -64.3% (active)
69 | O=C(CC(c1cccs1)N1Cc2ccccc2C1=O)Nc1ccc(F)cc1F (stereo not given) | 5.86% (inactive)
70 | COc1ccc(-c2cc(NCc3ccc(F)cc3)n3cnnc3n2)cc1 | -27.8% (inactive)
71 | O=C(O)c1ccc(Cn2c(SCc3ccc(F)cc3)nc3ccncc32)cc1 | 0.974% (inactive)
72 | Cc1nn(C)c2c1c(C(F)(F)F)cc(=O)n2C(C)C(=O)NCc1ccc(Cl)cc1 (stereo not given) | 7.11% (inactive)

Row | Structure (SMILES) | activity change, negative = inhibition
73 | COc1ccccc1C(=O)NC(=S)NC12CC3CC(CC(C3)C1)C2 | -36.1% (inactive)
74 | Cc1ccc(S(=O)(=O)NC2CCCCCC2)cc1C(N)=O | -23.9% (inactive)
75 | COCC(C)N=CC1=C(O)CC(C)(C)CC1=O (stereo not given) | 36.9% (inactive)
76 | FC(F)(F)c1nc(-c2ccccc2)ncc1-c1nnnn1-c1ccccc1 | -66.2% (active)
77 | COCCn1c(C)cc(C2=NNC(=Nc3ccc(F)cc3)SC2)c1C | -107% (active)
78 | COc1ccc(Cn2ccc3nc(C)c(C(=O)Nc4ccc(C)c(F)c4)cc3c2=O)cc1 | 0.318% (inactive)
79 | CCOc1ccccc1NC(=O)C1CCCN(S(=O)(=O)c2ccccc2)C1 (stereo not given) | -62% (active)
80 | Cc1cccc2cc(CN(Cc3cccs3)C(=S)NCc3ccco3)c(=O)[nH]c12 | -16.3% (inactive)
81 | CSCC[C@H](NC(=O)N1CCn2c1nc1ccccc12)C(=O)NC1CCCCC1 | -35.1% (inactive)
82 | COc1ccc(C2C(=O)N(C3CCCCC3)CC(=O)N2Cc2ccccc2Cl)cc1OC (stereo not given) | -0.212% (inactive)
83 | COc1ccc2c(c1)c(=O)c(S(=O)(=O)c1ccc(F)cc1)cn2CC(=O)Nc1ccc(C)cc1C | -7.71% (inactive)
84 | COC(=O)c1cc(S(=O)(=O)N2CCN(c3cc(Cl)ccc3C)CC2)c[nH]1 | -37% (inactive)
85 | CN(Cc1cccc2ncccc12)C(=O)CC1C(=O)NCCN1Cc1ccc(F)cc1 (stereo not given) | -30.9% (inactive)
86 | O=S(=O)(c1ccc(Br)cc1)c1nc(-c2ccccc2)oc1NCc1cccnc1 | -3.8% (inactive)
87 | CC(=O)Nc1ccc(Nc2c3ccccc3nc3ccccc23)cc1 | -99.6% (active)
88 | CCN1C(=O)c2ccccc2S(=O)c2ccc(C(=O)NCc3ccc(F)cc3)cc21 (stereo not given) | 6.08% (inactive)
89 | COC(=O)C(C)N=Cc1ccccc1 (stereo not given) | -19.2% (inactive)
90 | CCc1ccc(NC(=O)C2CCCN2S(=O)(=O)c2ccc3nc(-c4ccccc4)[nH]c3c2)cc1 (stereo not given) | -18.7% (inactive)
91 | COc1ccc(Cn2ccnc2SCC(=O)NCc2ccco2)cc1 | -17.3% (inactive)
92 | CCC1(C)CC(=O)c2c(ccc3oc(C(=O)Nc4ccc(C(C)=O)cc4)c(C)c23)O1 (stereo not given) | -8.87% (inactive)
93 | NS(=O)(=O)c1ccc(CCNc2nc(C(F)(F)F)nc3ccccc23)cc1 | -68.6% (active)
94 | CCc1ccccc1NC(=O)c1ccc(F)c(S(=O)(=O)NC2CCCCCC2)c1 | 27% (inactive)
95 | Cc1ccc(OCc2n[nH]c(=S)n2-c2ccccc2)cc1 | -60.4% (active)
